# PubChem BioAssay (NCI)
# About 83,000 compounds went through this panel and 20% of them were active in at least one assay; those are over-represented in the sample as a whole.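 Each cell line was grown in a 96-well plate and treated with one concentration of compound for 48 hours. Values below 10 were considered active.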 A number with no mark means an inactive call. Calls of active or inactive are those of the source.
# Key:
# Assay in all cases: NCI-60 one-dose screen, 48 h (100 = growth as untreated, 0 = no growth, -100 = all killed)
# Conditions in all cases: 10 µM unless noted
# NCI-H23 lung = test system: NCI-H23 lung
# NCI-H226 lung = test system: NCI-H226 lung
# NCI-H322M lung = test system: NCI-H322M lung
# HOP-62 NSCLC = test system: HOP-62 NSCLC
# NCI-H460 lung = test system: NCI-H460 lung
# HOP-92 NSCLC = test system: HOP-92 NSCLC
# NCI-H522 lung = test system: NCI-H522 lung
# A549/ATCC NSCLC = test system: A549/ATCC NSCLC
# 786-0 renal = test system: 786-0 renal
# COLO 205 colon = test system: COLO 205 colon
Compound,growth (NCI-H23 lung),growth (NCI-H226 lung),growth (NCI-H322M lung),growth (HOP-62 NSCLC),growth (NCI-H460 lung),growth (HOP-92 NSCLC),growth (NCI-H522 lung),growth (A549/ATCC NSCLC),growth (786-0 renal),growth (COLO 205 colon)
Cc1c(C(=O)NNC(=O)c2ccc(Cl)cc2)nnn1-c1ccc(Cl)cc1,106%,95.3%,89.7%,97.3%,104%,79.1%,96.9%,95.2%,94.2%,97.2%
CC1(c2cc3cc(Cl)ccc3oc2=O)NC(=O)c2c(/C=C/C(=O)OC3CC4CCC3(C)C4(C)C)cccc2N1 (stereo not given),63.4%,67%,70.5%,71.5%,67.2%,40.8%,36.8%,41.7%,69.9%,48.8%
Cc1sc(C(NC(=O)OCCn2c([N+](=O)[O-])cnc2C)C(F)(F)Cl)nc1-c1ccc(OC(F)(F)F)cc1 (stereo not given),-92% (active),-65.2% (active),-92.4% (active),-89.7% (active),-29.2% (active),-82% (active),-86.1% (active),-81.3% (active),-91.3% (active),-74.2% (active)
CCOc1ccc(-c2c(C#N)c(-c3ccc(Cl)cc3)nc3n[nH]c(-c4ccc(Cl)cc4)c23)cc1OC,70.1%,59.1%,77.1%,68.7%,42.3%,36.7%,64.9%,55.4%,65.3%,29%
O=C(c1ccc(Cl)cc1)c1ccc(OCCCN2CCN(c3ccncc3)CC2)cc1,38.4%,49.4%,82.1%,38.7%,48.6%,14.9%,52.6%,55.5%,33.5%,-49.7% (active)
O=C(/C=C/c1cccc(OCc2ccccc2)c1)c1nc2ccccc2[nH]1,63.7%,1.49% (active),92.3%,50.5%,63%,22.7%,72.8%,39.1%,-60.7% (active),-31.7% (active)
N/C(=N\N=C\c1ccc([N+](=O)[O-])cc1)c1c(N)nc(=S)[nH]c1-c1ccc(Cl)cc1Cl,90.2%,82.1%,100%,57%,114%,2.04% (active),78.5%,101%,54.1%,115%
O=c1c2ccccc2nc(-c2ccccc2)n1/N=C/c1ccc2ccccc2c1,68.2%,53.3%,80.1%,55.7%,8.58% (active),79.7%,63.1%,41.8%,53%,58.2%
Clc1ccc(-c2ccc(OCCCN3CCN(c4ccncc4)CC3)cc2)cc1,50.7%,62.5%,91%,54.3%,-6.61% (active),15.9%,67.8%,59.1%,56.4%,-77.8% (active)
C=C1CCC2C3(C)COC(c4ccc(F)cc4)OC3CCC2(C)C1CC(O)C1=CCOC1=O (stereo not given),51.2%,58%,82.1%,81.7%,93.8%,45.9%,-28.2% (active),59.6%,19.4%,22.8%
CC(=O)OC[C@@]1(C)C2CC[C@]3(C)C(CC=C4C5CC(C)(C)CC[C@]5(C(=O)Nc5ccc(F)cc5)CC[C@]43C)[C@@]2(C)C[C@@H](OC(C)=O)[C@@H]1OC(C)=O (stereo not given in full),45.6%,47.7%,60.3%,41.3%,11.5%,54.2%,49.5%,40.6%,59%,43.1%
COc1cc2c(c(OC)c1OC)C(=O)CC(c1cccc(NC(=O)c3cc([N+](=O)[O-])ccc3Cl)c1)O2 (stereo not given),20.1%,25.3%,55.7%,43%,30.8%,36.3%,-27.1% (active),35.6%,25.1%,37.1%
COc1ccc(-c2nnc3ccc(N/N=C/c4ccc(C)cc4)nn23)cc1,50.7%,54.6%,85.3%,70.4%,51.2%,18.9%,91%,33.4%,56.9%,79.9%
O=C(Nc1cccc(-n2cnc3cc(-c4ccc(O)cc4)ccc32)c1)C1CC1,40.1%,13.8%,48%,44.7%,7.41% (active),125%,5.82% (active),27.4%,25.8%,34.2%
CN1C(=O)/C(=C/c2ccc(C(=O)Nc3ncc(Cc4ccc(Cl)cc4Cl)s3)cc2)SC1=S,42.8%,51.8%,47.1%,59.3%,46.2%,64.4%,19.2%,42.7%,53.3%,27.6%
COc1ccccc1/C=C/C(=O)c1ccc(OC)c(S(N)(=O)=O)c1,23.2%,39.8%,30.5%,13.5%,5.83% (active),48.6%,-9.78% (active),5.93% (active),24%,1.12% (active)
N#Cc1c(-c2cccc(Cl)c2Cl)cc(-c2ccc3ccccc3c2)[nH]c1=O,56.9%,19.6%,53.2%,34.4%,13.4%,-16.6% (active),78.7%,25.1%,-65.1% (active),116%
CCOC(=O)COc1c(OC)c(OC)cc2oc(-c3cccc(C(=O)Nc4ccc(Cl)cc4)c3)cc(=O)c12,62.9%,76.2%,108%,54.9%,83.5%,52.6%,46%,77%,49.5%,39.8%
Nc1nnc(-c2c[nH]c3ncc(Br)cc23)c(-c2c[nH]c3ccc(F)cc23)n1,33.3%,50.2%,50.5%,46.6%,25.7%,72.9%,50.5%,40.7%,39.2%,16.2%
COc1cc2oc(-c3cccc(C(=O)Nc4ccc(Cl)cc4)c3)cc(=O)c2c(OCCNC(=O)[C@@H](N)CCC(=O)O)c1OC,88.2%,86.6%,79.8%,81.9%,63.2%,63%,82.8%,103%,60.6%,70.6%
COc1cc(CNC(=O)/C=C/c2ccc3c(c2)OCO3)ccc1OCc1cn(-c2ccc([N+](=O)[O-])cc2)nn1,88.8%,60.6%,91.5%,77.8%,94.6%,96.7%,84.9%,91.6%,90.6%,118%
c1ccc(-c2csc(Nc3cccc(Nc4nc(-c5ccccc5)cs4)c3)n2)cc1,36.8%,66.2%,58.1%,73%,26.9%,43.7%,11.4%,44.2%,50.4%,83.5%
Clc1cccc(-c2ccc(OCCCN3CCN(c4ccncc4)CC3)cc2)c1,19.1%,41.3%,53.4%,-49.1% (active),-67.5% (active),-1.12% (active),-4.23% (active),-11.9% (active),-79.5% (active),-86.1% (active)
Cc1ccc(Cc2cnc(NC(=O)c3ccc(/C=C4\SC(=S)N(C)C4=O)cc3)s2)cc1,41.3%,52.5%,35.9%,46.4%,39.6%,48.4%,-22.8% (active),43.2%,37.8%,24.4%
COc1ccc(C(=O)/C=C/c2c(F)cccc2Cl)cc1S(N)(=O)=O,-16% (active),22.2%,17.4%,2.33% (active),3.49% (active),9.66% (active),-61.1% (active),8.28% (active),0.405% (active),-84.7% (active)
CSc1ccc(NC(=O)c2ccc3nn(/C(C#N)=C/c4ccccn4)nc3c2)cc1,-90.9% (active),-90.5% (active),-54.5% (active),-70.3% (active),-64.5% (active),-33.9% (active),-84.6% (active),-71.8% (active),-84.7% (active),-79% (active)
